Assay in all cases: NCI-60 one-dose screen, 48 h (100 = growth as untreated, 0 = no growth, -100 = all killed)
Conditions in all cases: 10 µM unless noted

Assay [1] deals with NCI-H23 lung.
Assay [2] has as its system NCI-H226 lung.
The test system of assay [3] is NCI-H322M lung.
Assay [4] has as its system HOP-62 NSCLC.
Assay [5] relates to NCI-H460 lung.
In assay [6] the test system is HOP-92 NSCLC.
In assay [7] the test system is NCI-H522 lung.
The subject of assay [8] is A549/ATCC NSCLC.
Assay [9] deals with 786-0 renal.
In assay [10] the test system is COLO 205 colon.
Assay [11] deals with DU-145 prostate.
In assay [12] the test system is K-562 leukemia.
The subject of assay [13] is MALME-3M melanoma.
Assay [14] relates to MDA-MB-231 breast.
In assay [15] the test system is RXF 393 renal.
Assay [16] concerns SF-268 CNS.
Assay [17] has as its system SF-295 CNS.
Assay [18] has as its system SF-539 CNS.
The subject of assay [19] is UACC-257 melanoma.
Assay [20] deals with M14 melanoma.

SMILES strings stand for the structures. About 83,000 compounds went through this panel and 20% of them were active in at least one assay; those are over-represented in the sample as a whole.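 How to read the values: 0–100, growth inhibition (40 = 60% inhibited); 0, no net growth; -100 to 0, cell death (-40 = 40% of starting cells died; -100 = all dead).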 A number with no mark means an inactive call. The source made the active and inactive calls. Rule for the calls: active = growth percent below 10; inactive = the rest.

For the compound `CC(=O)CC(c1ccccc1)c1c(C)[nH]c2ccccc12` (stereo not given), the growth in assay [1] was 81.9%; in [2], 89.7%; in assay [3], 100%; in [4], 93.1%; in assay [5], 106%; in assay [6], 94.3%. In addition, the growth in [7] is 94.4%; in [8], 99.5%; in assay [9], 104%; in assay [10], 107%; in assay [11], 110%; in assay [12], 87.2%. Further, the growth in assay [13] was 100%; in assay [14] it was 103%; in assay [15], 104%; in [16], 94.8%; in assay [17], 102%; in assay [18], 93.4%. Further, the growth is 94.8% in [19] and 94.4% in assay [20].

As for `Cc1cc(O)c(C2=NN(c3ccc(S(N)(=O)=O)cc3)C(/C=C/c3ccccc3)C2)cc1Cl` (stereo not given), the growth in assay [1] was 22.3%; in assay [2] it was 33.7%; in assay [3], 57.5%; in [4], 17.6%; in [5] it was 35.3%; in assay [6], 29.6%. In addition, the growth in [7] is 31.9%; in [8], 46.6%; in assay [9], 7.75% (active); in assay [10], 65.2%; in [11] it was 36.4%; in assay [12], 31.2%. Also, the growth in assay [13] was 24.6%; in assay [14], 47.7%; in assay [15], 30%; in assay [16], 24.1%; in [17] it was 38.5%; in assay [18] it was 13.4%. The growth in assay [19] was 64.6%; in [20], 29.8%.

Consider `C#C[C@]1(O)CC[C@H]2[C@@H]3CC=C4c5sc(Nc6ccccc6)nc5CC[C@]4(C)[C@H]3CC[C@@]21C`, for which the growth in assay [1] was 39.1%; in [2], 62.7%; in [3], 48%; in [4] it was 35.5%; in assay [5] it was 20.5%; in assay [6], 53.4%. The growth was 43.3% in [7]; 52.9% in [8]; -36.5% (active) in assay [9]; 10.1% in [10]; 16.2% in assay [11]; 9.63% (active) in assay [12]. Moreover, the growth in assay [13] is 25.8%; in assay [14], 27.7%; in assay [15], -53.1% (active); in [16], 24.3%; in assay [17], -56.4% (active); in assay [18], -51.1% (active). Besides, the growth was 30.4% in assay [19] and 2.55% (active) in assay [20].

`Cc1cccc2c3c(sc12)C(c1ccc(Cl)cc1)C(C#N)=C(N)O3` (stereo not given): the growth was 21.4% in assay [1]; 26.4% in assay [2]; 49.1% in assay [3]; 38.7% in assay [4]; 9.2% (active) in assay [5]; 89.7% in [6]. Also, the growth in assay [7] is 13.7%; in [8] it was 30.1%; in [9], 29%; in [10] it was -21.2% (active); in [11] it was 17.6%; in [12], 5.28% (active). Also, the growth was 61.9% in assay [13]; 26.1% in [14]; -7.02% (active) in assay [15]; 44.8% in assay [16]; 1.66% (active) in [17]; -14.5% (active) in assay [18]. The results for the growth in assay [19] and in [20] were 69.5% and 9.67% (active), respectively.

Turning to `O=C1c2cccc3cccc(c23)C(=O)N1Nc1nc(N2CCOCC2)nc(N2CCN(c3ccccc3)CC2)n1`, the growth in assay [1] is 64%; in assay [2], 57.5%; in [3], 65.5%; in [4], 46.3%; in assay [5], 28.8%; in assay [6], 7.52% (active). Moreover, the growth in assay [7] is 29.9%; in assay [8] it was 53.1%; in [9], 65.6%; in [10] it was 3.51% (active); in assay [11], 55%; in [12] it was 18.4%. In addition, the growth in assay [13] was 21.7%; in assay [14], 56.3%; in assay [15] it was 30.9%; in [16], 53.8%; in assay [17] it was 20.6%; in assay [18], 50.2%. The results for the growth in assay [19] and in assay [20] were 71.8% and 19.4%, respectively.

Consider `COc1cccc(-c2nc(-c3ccc(NC(=O)OC(C)C)cc3)[nH]c2-c2ccnc(Br)c2)c1`, for which the growth in assay [1] was 15.7%; in assay [2], 31.2%; in assay [3], 35.4%; in assay [4], 22.7%; in assay [5], 16.7%; in [6] it was 40.7%. Moreover, the growth in assay [7] is 26.8%; in [8], 29%; in assay [9], 0.518% (active); in [10] it was 25.7%; in [11], 36%; in assay [12] it was 6.01% (active). The growth in [13] was 21.8%; in [14] it was 37.3%; in assay [15], -33.9% (active); in [16], 40.5%; in assay [17] it was -35.6% (active); in assay [18] it was 10.5%. Further, the growth in assay [19] is 45.3%; in assay [20] it was 29.9%.

With `CC([C@H]1CCC2C3CCC4C[C@@H](NC=O)CC[C@]4(C)C3CC[C@@]21C)N(C)C` (stereo not given in full), the growth was 30.2% in [1]; 43.2% in assay [2]; -4.46% (active) in assay [3]; -55.5% (active) in assay [4]; -59.3% (active) in assay [5]; 0.955% (active) in assay [6]. Also, the growth is 56.5% in assay [7]; 15.9% in assay [8]; -88.4% (active) in assay [9]; -83.4% (active) in [10]; 34.1% in [11]; -39.8% (active) in assay [12]. Moreover, the growth is -57.6% (active) in [13]; -13.9% (active) in assay [14]; -51.2% (active) in assay [15]; -70% (active) in assay [16]; -38.8% (active) in assay [17]; -78.4% (active) in [18]. In addition, the growth is -48.3% (active) in assay [19] and -48.8% (active) in assay [20].

In the case of `CN(C)CCCNc1nc2ccccc2c2c(=O)c3cc(F)ccc3sc12`, the growth in assay [1] was 70.6%; in assay [2], 91.5%; in assay [3] it was 71.2%; in assay [4] it was 65%; in assay [5], -1.74% (active); in [6] it was 24%. For the same compound, the growth in assay [7] was 39.2%; in assay [8] it was 57%; in [9] it was 59.3%; in assay [10] it was -34.1% (active); in assay [11], 26.2%; in [12] it was -27% (active). Further, the growth in assay [13] was 81.6%; in [14], -29.6% (active); in assay [15], 48.4%; in assay [16], 52.5%; in [17], 78.2%; in [18] it was 27.3%. In addition, the growth in assay [19] is 84.9%; in [20], -64.1% (active).

These data come from PubChem BioAssay (NCI).
